Compound activity from PubChem.
HEK cytotox: Cytotoxic Profiling in HEK 293 Cell Line of Diverse Libraries Using Quantitative High-Throughput Screening | HEK 293 viability, ATP luminescence (CellTiter-Glo), 48-72 h | Potency, µM (top dose mostly 115 µM), inactives show at the top dose activity change, negative = cytotoxicity, most hits filed as inhibitors | 94,000 tested, 6.6% active; further: nearly all actives have a fitted effect of over 60% in size
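HEK 293 seeded at 250 cells/well receive compound via pintool. After 48 or 72 hr at 37 degree Celsius, 5% CO2 and 95% humidity, CellTiter-Glo is dispensed and luminescence read following 10 min at room temperature.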
GPT2 inh: Primary qHTS assay for inhibitors of Glutamate pyruvate transaminase 2 (GPT2); Recombinant GPT2, coupled pyruvate oxidase/HRP Amplex Red fluorescence; Potency, µM (doses to about 57.7 µM), for inactives: at the top dose activity change, negative = inhibition, usual class: inhibitors; 100,000 tested, 0.25% active; AID 1671188, 2021; further: nearly all actives have a fitted effect of over 60% in size
Target sequence (Q8TD30 whole entry, looked up): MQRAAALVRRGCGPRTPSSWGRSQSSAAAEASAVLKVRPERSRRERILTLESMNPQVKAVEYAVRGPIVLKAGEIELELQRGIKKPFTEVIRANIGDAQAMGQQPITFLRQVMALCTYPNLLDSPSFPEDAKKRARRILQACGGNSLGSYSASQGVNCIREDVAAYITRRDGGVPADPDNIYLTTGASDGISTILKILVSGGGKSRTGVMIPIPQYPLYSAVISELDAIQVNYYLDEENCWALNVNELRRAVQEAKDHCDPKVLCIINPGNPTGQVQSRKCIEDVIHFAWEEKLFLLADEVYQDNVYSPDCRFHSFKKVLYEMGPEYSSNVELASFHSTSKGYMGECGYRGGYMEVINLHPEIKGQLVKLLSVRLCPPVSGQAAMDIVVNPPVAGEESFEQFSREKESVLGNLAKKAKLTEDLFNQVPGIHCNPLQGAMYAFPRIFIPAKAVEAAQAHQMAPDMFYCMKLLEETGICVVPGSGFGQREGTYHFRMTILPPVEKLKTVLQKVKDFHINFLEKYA
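GPT2 10ng/uL, a-KG 250uM, L-Ala 2mM, HEPES pH7.5 + 0.0001% Tween; 30 min RT. Then Amplex mix (PO/HRP/ThPP), 30 min RT dark, fluorescence. AOA 50uM used as positive control.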
3T3 cytotox: Cytotoxic Profiling in NIH 3T3 Cell Line of Diverse Libraries Using Quantitative High-Throughput Screening | NIH 3T3 viability, CellTiter-Glo ATP luminescence, 48-72 h | Potency, µM (top dose mostly 96.7 µM), for the others: top-dose activity change, negative = cytotoxicity, hits mostly inhibitors | 94,000 tested, 4.3% active | AID 1345082, 2018; further: nearly all actives have a fitted effect of over 55% in size
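Viability of NIH 3T3 cells after 48 or 72 hr compound treatment at 37 °C was assessed by CellTiter-Glo, with luminescence imaged following a 10 min room-temperature step.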
hNpr1 antagonist: Natriuretic polypeptide receptor (hNpr1) antagonism - Primary qHTS; Atrial natriuretic peptide receptor 1 (Homo sapiens), P16066; HEK293 hNpr1 GloSensor cGMP, ANP-stimulated luminescence; Potency, µM (doses to about 46.3 µM), without a hit: at the highest dose activity change, negative = inhibition, actives largely listed as inhibitors; 76,000 tested, 1.6% active; calls by dose curve; further: nearly all actives have a fitted effect of over 60% in size
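HEK293 cells stably expressing human Npr1 and cGMP GloSensor pGS-40F, loaded 2 h with 2% GloSensor reagent, given compound 30 min at room temperature. Luminescence read before and 20 min after 0.1 nM hNppA.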
Luciferase inh: Firefly luciferase inhibition profiling of diverse chemical library using quantitative high-throughput screening; Luciferin 4-monooxygenase (Photinus pyralis), P08659; purified P. pyralis luciferase, luminescence, biochemical; Potency, µM (highest dose often 115 µM), hits mostly inhibitors; 76,000 tested, 2.5% active; further: nearly all actives have a fitted effect of over 65% in size
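Purified 10nM P. pyralis luciferase with 10uM D-luciferin and 10uM ATP in 50mM Tris acetate pH 7.5, 10mM Mg acetate, 0.01% Tween-20, 0.05% BSA. qHTS titration; luminescence read by CCD imager.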
An asterisk follows results filed as active; i = inactive; ? = inconclusive; · = not tested or not shown; [ ] = dose if it differs, or a comment. Hits are enriched below; roughly 10% of the tested compounds scored in any of these assays. Unless noted, the call rests on the fitted dose curve; in most records, active means well fitted curve in the direction sought with a large enough effect; inconclusive means small, poorly fitted or top-dose-only effect, or another doubt; inactive means no such curve, though single readings can be large; an effect the other way counts as inactive or inconclusive. On the % scale 0 is the no-effect control and ±100 the full control effect; potency means the concentration at half of the fitted maximal effect.

SMILES	HEK cytotox	GPT2 inh	3T3 cytotox	hNpr1 antagonist	Luciferase inh
CN(C)[C@@H]1CN(Cc2ccc(F)c(F)c2)CC[C@@H]1CO	-8%	i	-8%	·	·
CC(C)CNC(=O)N1CC(Oc2ccc(-c3nc(-c4ccccc4)no3)cc2)C1	?	i	-27%	0.5µM*	i
COc1cccc(C(=O)Nc2cc(C3CCCC3)nn2C)c1	?	-2%[88.5 µM]	?	·	·
COCc1ccc2c(c1)c(OC(C)(C)C(=O)Nc1cc(C)nn1C)nn2Cc1cccnc1	i	i	40µM*	1%	i
CC1=NS(=O)(=O)N(Cc2ccccc2)C=C1C(=O)OCc1nc(-c2ccc3c(c2)OCO3)no1	-23%	i	?	-28%	i
Cc1ccc(C2Cn3nnc(C(=O)N4CCC(C(=O)Nc5ccc(F)c(C)c5)CC4)c3CO2)cc1 (centres undefined)	5%	i	i	-12%	?
Cc1nn(-c2ccc(C(C)(C)C)cc2)c(C)c1[C@@H]1C=C[C@@H](NC(=O)c2ccc(N(C)C)cc2)C1	?	-3%	?	-13%	i
Cn1c(CO[C@H]2CN(Cc3cnc4ccccc4c3)C[C@H]2F)nc2ccccc21	79µM*	i	?	?	i
N#Cc1cccc(NC(=S)N[C@H]2CO[C@H]3[C@@H]2OC[C@@H]3n2nnnc2Oc2cccc(N3CCOCC3)c2)c1	45µM*	?	-28%	0%	i
O=C1NCc2ccccc2CC12CCN(Cc1ccc(Br)cn1)CC2	-16%	i	-4%	·	·
COc1ccccc1C(=O)N1CCCn2nc(C)c(-c3ccccc3Oc3ccccc3)c21	100µM*	i	?	-3%[70.6 µM]	i
c1ccc2ncc(CN3CCC[C@H]3c3nc(-c4ccc(OC5CCCCC5)nc4)no3)cc2c1	?	i	?	?	i
Cc1cc(=O)n(CC(=O)N[C@@H]2CCOC[C@H]2Oc2ccccn2)nc1C	i	i	i	1%	i
OC(c1cccc(C(F)(F)F)c1)c1nc(Nc2ccccc2)n[nH]1 (centres undefined)	89µM*	-8%[88.5 µM]	?	-20%[70.6 µM]	i
Cc1ccc2nc([C@H]3CCN(Cc4ccc(C(F)(F)F)cc4)C3)[nH]c2c1	28µM*	?	35µM*	?	i
COc1ccc(-n2nc(C)c([C@@H]3C=C[C@@H](NC(=S)NCC(C)C)C3)c2C)cc1	28µM*	1%[88.5 µM]	?	28µM*	16µM*
Cc1ccc(-c2cn3cc(C(=O)NCCc4ccccc4)nc3s2)cc1	-7%	i	-22%	·	·
Cc1ccc2c(n1)OC(COc1ccccc1)CN(c1ccccc1)C2=O (centres undefined)	?	i	-11%[46.1 µM]	·	·
O=C(NCc1cccc(C(F)(F)F)c1)c1ccc2nnc(-c3ccc(Cl)cc3)n2c1	45µM*	-14%	40µM*	·	·
CN1CCCC2(C1)CN(Cc1cccnc1)c1ccc(C(=O)NCC3CCCCC3)cc12 (centres undefined)	89µM*	3%[88.5 µM]	35µM*	1%[70.6 µM]	i
Cc1nn2c(c1-c1ccccc1C(C)C)N(C(=O)Cc1ccc(O)cc1)CCC2	?	4%[88.5 µM]	?	-2%[70.6 µM]	i
c1cnn(-c2ccc(-c3nc(C4CCOC4)no3)cc2)c1 (centres undefined)	?	-11%	-23%	?	16µM*
O=C(NCCCc1ccccc1F)[C@@]12CNC[C@@H]1CN(Cc1ccccc1)C2	45µM*	-14%	28µM*	3%	i
CC(C)CNc1ccc2c(n1)C(C)(C(=O)NC1CCC(O)CC1)CN(Cc1ccccc1)C2 (centres undefined)	?	0%	45µM*	-11%	i
CCCCN(C)C(=O)CCC1CCN(c2cc(NC3CC3)ncn2)CC1	32µM*	i	?	18µM*	i
SMILES	HEK cytotox	GPT2 inh	3T3 cytotox	hNpr1 antagonist	Luciferase inh
Fc1ccccc1CNc1cc(Cl)nc2ccnn12	35µM*	?	?	?	i
COc1ccc(C(=O)NC2CCCN(c3cc(-c4ccccc4)[nH]n3)C2)cc1OC (centres undefined)	?	-8%	-29%	-10%	28µM*
O=C(CCC1CCCC1)N1CCCC1c1nc(CCOCC2CCOCC2)no1 (centres undefined)	?	i	-6%	-2%	i
O=C(NCC(F)(F)F)C1CCN(Cc2ccccc2-c2ccccc2F)CC1	-17%	·	-22%	·	·
CN1CCC2(C1)CN(Cc1ccccc1)c1ccc(C(=O)Nc3ccn(C)n3)cc12 (centres undefined)	?	1%[88.5 µM]	?	3%[70.6 µM]	i
Cc1noc2c(NC3CCN(C)CC3)cc(-c3ccccn3)nc12	112µM*	i	?	-1%[70.6 µM]	i
COc1ccccc1Nc1ccnc(N2CCCC(C(=O)NCC(F)(F)F)C2)n1 (centres undefined)	?	0%	?	·	·
Cc1ccc(CNC(=O)N2CCCC(CN3CCCC3)CC2)cc1 (centres undefined)	-14%	i	-18%	-8%	i
COc1ccc(Cl)cc1-c1ccc2c(c1)C(=O)N1CC[C@H](NC(=O)NC(C)C)[C@H]1C(=O)N2	?	i	-26%	2%	i
CCc1nc2c(c(-c3ccc(OC)cc3)n1)CCN(Cc1cc(C)on1)CC2	4%	i	20µM*	·	·
O=C(N[C@@H]1CN(C(=O)Nc2ccc(OC(F)(F)F)cc2)CCC[C@H]1O)c1ccc(OCCN2CCOCC2)cc1	?	-17%	?	-2%	?
O=C(NC1CCCN(c2cc(-c3ccc(Cl)cc3)[nH]n2)C1)c1ccc(Br)o1 (centres undefined)	45µM*	-10%	?	-25%	i
CCCCc1cc(C[C@H]2CNCC[C@H]2CC(=O)NCCNC(C)=O)no1	i	-5%[88.5 µM]	3%[174 µM]	7%[70.6 µM]	i
CSCC(=O)N[C@H]1CCN2C(=O)c3cc(-c4ccc(Cl)cc4)ccc3NC(=O)[C@H]12	?	-3%[88.5 µM]	?	-20%[70.6 µM]	?
O=C(NCc1ccccn1)c1cccc(OC2CCN(c3cnccn3)CC2)c1	45µM*	4%	?	?	i
CN(C)c1ccc(CN2CCCC3(C2)C(=NC2CCCCC2)NC(=O)N3c2cc(F)cc(F)c2)cc1 (centres undefined)	79µM*	i	?	·	·
CC1CCN(C(=O)[C@@H](C)C2CC[C@@]3(C)CC[C@H](NC(=O)c4cncnc4)[C@@H](C)[C@@H]3[C@H]2O)CC1 (some centres undefined)	i	i	-1%	1%	i
COC[C@@H]1[C@H](C(=O)NCc2ccc(F)cc2)CCC(=O)N1C	-24%	1%	-13%	·	·
